EBV LMP1 NFkB = EBV LMP1-driven NF-kappaB luciferase reporter inhibitors, primary screen, cell-based, luminescence, single point | 350,000 tested, 0.69% active | inhibition, % at 12.5 µM | AID 504558, 2011 | LMP1-induced NF-kappaB luciferase reporter cells; in the data active = inhibition above about 41%
Peg3 prom inh-1 = Peg3 promoter-driven luciferase inhibitors, primary screen, cell-based, HeLa, luciferase luminescence; HeLa PEG-Prom luciferase reporter, overnight; inhibition, % at 20 µM; 360,000 tested, 1.7% active; AID 588405, 2011;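 active = inhibition of at least 50% at 20 µM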
KKLEB cytotox = cytotoxicity in KKLEB CF airway cells, primary screen, cytotoxicity control for CF NF-kB inhibitor project, cell-based, uHTS, fluorescence assay plates | KKLEB CF airway cells viability, ATPlite luminescence, overnight; stronger effect = lower value; cells stimulated with P. aeruginosa culture filtrate | 360,000 tested, 0.36% active | activity change (cytotoxicity), % at 5 µM | AID 602141, 2011;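 active = corrected activity change at or below -50% at 5 µM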
MITF TRPM1 inh = inhibitors of MITF-dependent TRPM1 promoter reporter, primary screen, cell-based, SK-MEL-5, single point, luciferase; SK-MEL-5 TRPM1 promoter luciferase, 24 h; inhibition, % at 12.5 µM; 330,000 tested, 0.83% active; AID 488899, 2010;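 active = mean inhibition across replicates of 60% or more, whatever share of single replicates reaches that level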
Shn3 inh set2 = reduction of Shn3 3'UTR firefly luciferase signal, primary screen, Schnurri-3 inhibitor project, cell-based, Clone20 osteoblasts, set 2. AID 588674, 2011. 360,000 tested, 0.52% active. inhibition, % at 12.5 µM. Clone20 osteoblast Shn3 3'UTR firefly luciferase, 24 h;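 active = mean inhibition of at least 75% with every replicate also reaching 75%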
CF NFkB block = inhibitors of PAF-induced NF-kB signaling, primary screen, cell-based, GFP fluorescence, uHTS; KKLEB NF-kB-GFP reporter, GFP fluorescence overnight; inhibition, % at 5 µM; 360,000 tested, 0.86% active; AID 588850, 2011;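 active = at least 50% inhibition at 5 µM, scaled per plate between neutral and stimulator controls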;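 also: PAF is a Pseudomonas aeruginosa culture filtrate used as stimulus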
Peg3 prom inh-2 = Peg3 promoter reporter inhibitors, retest, confirmation, cell-based, HeLa, luciferase reporter, single concentration | shares compounds with Peg3 prom inh-1 | AID 602417, 2012 | 1,300 tested, 84% active | inhibition, % at 20 µM | HeLa PEG-Prom luciferase reporter, luminescence, overnight;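 active = at 20 µM dose, 40% or more inhibition averaged across four replicates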
Numbers stand for hits; 0 = inactive; ? = inconclusive; - = no result shown. This is a sample that favours compounds with a hit; in the whole collection about 2.9% have one here.

SMILES	EBV LMP1 NFkB	Peg3 prom inh-1	KKLEB cytotox	MITF TRPM1 inh	Shn3 inh set2	CF NFkB block	Peg3 prom inh-2
Cc1cc2c(=O)[nH]c(N)nc2[nH]1	0	0	0	-	0	0	-
COc1ccc(CCn2c(SCC(=O)Nc3cc(C)on3)nc3ccsc3c2=O)cc1OC	0	0	0	0	0	0	-
COc1cc(OC)c(OC)cc1/C=N/NC(=O)c1ccc2nc[nH]c2c1	0	0	0	0	0	0	-
COc1cc(OC)cc(-c2cc3nc(C)c(CCC(=O)NC(C)CCc4ccco4)c(C)n3n2)c1 (centres undefined)	0	0	0	0	0	0	-
Cc1nc(N2CCN(S(=O)(=O)c3ccccc3C#N)CC2)c2c(-c3ccccc3)csc2n1	0	53.8	0	0	0	0	61.7
COc1ccc(NC(=O)Cc2c(O)c3ccccc3[nH]c2=O)cc1	0	0	0	0	0	0	-
C=CCC[C@@H](Cc1ccc(F)cc1)C(=O)OC[C@@H](Cc1c[nH]c2ccccc12)NC(=O)[C@H](CC=C)CC(=O)N[C@H](CO)Cc1ccccc1	0	52	0	0	0	0	0
Cc1ccc2c(c1)Oc1ccc([N+](=O)[O-])cc1C(=O)N2	0	0	0	0	0	0	-
CC(C)CC(N)c1csc(Nc2ccc(C(=O)N(C)Cc3ccccc3)cn2)n1 (centres undefined)	-	59.9	0	-	0	0	85.1
COc1cccc(C(=O)O/N=C(\N)c2ccccn2)c1	68	87	0	84	0	0	69
Cc1ccc2nc(NC(=O)CSCC(=O)OCC(=O)c3ccccc3)sc2c1	0	53.4	0	0	0	0	71.1
O=C(CN1CCN(Cc2ccccc2Cl)CC1)N=Nc1c(O)[nH]c2ccccc12	0	54	0	0	0	0	48
C=C1CCCC2OC(CC3=CC4/C(C)=C/CC(C)CC(/C=C(\C)C(O)C5CC(O)C(O)C(CCC(O)/C=C/C(C)=C/CCC6=NCCC(C3)C64C)O5)OC(=O)CC3OC(C(O)C1)C(O)C3O)CC(O)C2O (centres undefined)	-	0	0	-	0	0	-
O=C(N/N=C\c1c(O)ccc2ccccc12)c1ccc(Cn2cccn2)o1	0	54	0	0	89	0	67
Cc1ccc(NC(=O)O/N=C/c2c(C)nn(C(C)(C)C)c2C)cc1Cl	75.4	104.3	0	83.0	-	0	98.1
COc1ccc(C(CCN2CCCC(C)C2)c2c(OC)cc(OC)c3c(C)cc(=O)oc23)cc1 (centres undefined)	0	0	0	0	0	0	-
O=C(Cn1ncc(Cl)c(Cl)c1=O)N1CCc2ccccc21	0	107.8	-87.8	99.3	0	102.8	99.2
NC(=O)N/N=C/c1ccc([N+](=O)[O-])o1	0	0	0	0	0	0	-
c1ccc(-c2cc(-c3nc(-c4ccccn4)no3)c3ccccc3n2)cc1	0	0	0	0	0	0	-
COc1cc(-c2cc(C(=O)Nc3ccc(C)c(S(=O)(=O)N4CCOCC4)c3)c3ccccc3n2)cc(OC)c1OC	0	52	0	0	0	0	0
NNC(=O)c1cccc(COc2ccc(Br)cc2)c1	0	0	0	0	0	0	-
CSc1nnc(NC(=O)c2ccc3c(c2)OCO3)s1	67.8	52.0	0	0	0	0	0
CCOC(=O)CN(C(=O)CSc1nnc2c(n1)[nH]c1ccc(F)cc12)c1ccccc1	0	56.3	0	0	0	0	49.0
CC(C(=O)Nc1ccccc1Br)c1ccc([N+](=O)[O-])cc1 (centres undefined)	0	0	0	0	0	0	-
Cc1oc(-c2ccc3c(c2)OCCO3)cc1C(=O)O	0	96.0	0	0	0	0	89.1
SMILES	EBV LMP1 NFkB	Peg3 prom inh-1	KKLEB cytotox	MITF TRPM1 inh	Shn3 inh set2	CF NFkB block	Peg3 prom inh-2
CCCCCCN1C=C/C(=C\C=C(C#N)C#N)c2ccccc21	0	56	0	0	0	0	45
CCC/C=C/c1ccc(CN2C(C(C)C)C(=O)N(Cc3cn(CC4CCCCC4)nn3)CCS2(=O)=O)cc1 (centres undefined)	0	0	0	-	0	0	-
CN(CCOc1ccc(Cl)cc1)C(=O)c1cc(-c2ccco2)nc2ccccc12	0	64.4	0	0	0	0	79.1
OC[C@@H]1CN(Cc2cccs2)C[C@H](n2cnc3c(N4CCCC4)ncnc32)O1	-	0	0	-	0	0	-
COc1cc2c(cc1OC)C(c1ccc(-c3cc(Cl)ccc3Cl)o1)=NCC2	0	0	0	0	0	0	-
CCOc1ncccc1C(=O)OC(C)C(=O)Nc1ccc(N2CCOCC2)cc1 (centres undefined)	0	0	0	0	0	0	-
CCCNC(=O)C1(C)CCCN(C(=O)COc2ccc(C(C)(C)C)cc2)C1 (centres undefined)	-	0	0	-	0	0	-
O=C(/C=C/Nc1ccccc1Br)c1ccccn1	74	90	0	76	90	0	87
O=C(CCN1C(=O)/C(=C/c2ccc(F)cc2)SC1=S)N[C@@H](CO)Cc1ccccc1	0	79	0	0	0	0	72
COc1cc(/C=C(/C(=O)O)c2ccc(-c3ccccc3)cc2)cc(OC)c1OC	0	0	0	0	0	0	-
NC1=NC[C@H](Cc2ccccc2)N1CCc1cc(C(F)(F)F)cc(C(F)(F)F)c1	0	85	0	0	0	0	53
COc1cc2c(cc1OC)C(SC)=NC1(CCCC1)C2	0	64.3	0	87.3	0	0	0
O=C(NCCc1ccccc1)c1ccc2c(c1)OCCCO2	85.2	107.8	-51.7	91.7	?	0	94.5
COCCNC(=O)c1c(N)n(/N=C/c2ccc(F)cc2)c2nc3ccccc3nc12	-	0	0	-	0	0	-
CCc1ccc(/C=C2\SC(=S)N(CCCC(=O)Nc3ccccn3)C2=O)cc1	52	82	0	0	0	0	80
NC(=O)C1CCN(C2=C(Cl)C(=O)c3ccccc3C2=O)CC1	78.1	73.4	0	88.2	97.7	0	97.9
COc1ccccc1-n1c(SCC(=O)NC(C)(C)C)nc(O)c(Cc2ccccc2)c1=O	0	0	0	0	0	0	-
CCOc1ccccc1-c1cnc(NC)cn1	-	0	0	-	0	0	-
Cc1cc(C(C)(C)C)ccc1Oc1cccc2c1S(=O)(=O)N(C1CCCC1)CC(COCc1ccccc1)O2 (centres undefined)	0	0	0	0	0	0	-
Cc1cc(C(=O)NC2CC(C)(C)Cc3c2cnn3-c2ccccc2)n(C)n1 (centres undefined)	0	0	0	0	0	0	-
O=C(CCCn1c(=O)c2cccn2c2cccnc21)N1CCN(c2ccccc2F)CC1	0	0	0	0	0	0	-

Screening data (PubChem)
